From PubChem BioAssay (NCI)
This is part of a sample that, as a whole, favours compounds with a hit. Of some 79,000 tested, about 15% had one in any assay. Active and inactive are the calls of the source. No stated cut-off is given here; in the data, active means growth inhibition above about 70%; inactive means the rest.

Experiments:
[1] = NCI Yeast Anticancer Drug Screen. Data for the rad50 strain (AID 155);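 further: 0% = growth of vehicle-only cultures of the same strain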; details: S. cerevisiae rad50 strain growth inhibition; at 50.0 µM; stronger effect = higher value
Summary of the method: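 DNA repair mutant yeast, compound exposure, growth read-out; inhibition is taken relative to vehicle.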

[2] = NCI Yeast Anticancer Drug Screen. Data for the mec2-1 strain (AID 157); details: S. cerevisiae mec2-1 strain, at 50.0 µM, stronger effect = higher value
Summary of the method: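 Readout is yeast growth inhibition, normalised to vehicle-treated controls, in the mec2-1 strain exposed to compound.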

[3] = NCI Yeast Anticancer Drug Screen. Data for the sgs1 mgt1 strain (AID 161);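 further: 0% = growth of cultures given vehicle only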; details: S. cerevisiae sgs1 mgt1 strain, at 50.0 µM, stronger effect = higher value
Summary of the method: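 Yeast cells carrying a defined DNA-repair defect were exposed to test compounds. Growth inhibition was measured relative to vehicle-treated controls.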

[4] = NCI Yeast Anticancer Drug Screen. Data for the cln2 rad14 strain (AID 165);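 further: 0% = growth equal to vehicle treated cultures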; details: S. cerevisiae cln2 rad14 strain, at 50.0 µM, stronger effect = higher value
Summary of the method: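 Relative to vehicle controls, growth inhibition of compound-treated cln2 rad14 yeast was recorded.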

[5] = NCI Yeast Anticancer Drug Screen. Data for the bub3 strain (AID 167); details: S. cerevisiae bub3 mutant strain, at 50.0 µM, stronger effect = higher value
Summary of the method: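 In this screen, a yeast mutant lacking normal mitotic checkpoint function is challenged with compound. Relative growth versus vehicle gives the inhibition value.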

[6] = NCI Yeast Anticancer Drug Screen. Data for the mlh1 rad18 strain (AID 175); details: S. cerevisiae mlh1 rad18 strain growth inhibition; at 50.0 µM; stronger effect = higher value
Summary of the method: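 Test agents were incubated with a yeast strain of defined genotype (DNA damage repair defect). Inhibition of growth was derived by comparison with vehicle-exposed cultures.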

Measured: growth inhibition

CSc1c(C)n([O-])c2ccccc2[n+]1=O
inactive: [1] 23.1% | [2] 26.1% | [3] 8.85% | [4] -20.5% | [5] 26.1% | [6] 5.4%

CCc1cccc(C(C)(C)C)c1NC(=S)NC=C(C#N)C#N
inactive: [1] 27.9% | [2] -11.6% | [3] 36.8% | [4] 26.8% | [5] 17.6% | [6] 45.8%

COc1ccc(C2(C)OC(=O)c3ccccc32)c2ccccc12 (configuration not stated)
active: [1] 71% | [5] 73.2%
inactive: [2] 49.9% | [3] 46.3% | [4] 39.2% | [6] 65.7%

O=C1C2Cc3ccccc3CN2C(=O)N1CCN1CCCC1 (configuration not stated)
inactive: [1] -19.1% | [2] -33.7% | [3] -12.1% | [4] 4.3% | [5] -22.6% | [6] 8%

C=C1CC2OC(=O)C(=C)C2C(OC(=O)c2ccccc2)/C=C(\C)CCC1OC(=O)c1ccccc1 (configuration not stated)
inactive: [1] -13.7% | [2] -3.25% | [3] -11.2% | [4] -39.3% | [5] -0.85% | [6] -21.4%

COC(=O)c1ccc(N(C)CC/C(CNc2nc(N)[nH]c(=O)c2[N+](=O)[O-])=N\NC(N)=O)cc1
inactive: [1] 9.35% | [2] 10.6% | [3] -2.4% | [4] 6.25% | [5] -7.55% | [6] -4.15%

NCCCc1ccc2c(c1)OCO2
inactive: [1] 42.2% | [2] 6.45% | [3] 36% | [4] 47.7% | [5] 30.4% | [6] 50.5%

CC1(C)C(=O)c2cc3ccc4ccccc4c3cc2C(C)(C)C1(C)C
inactive: [1] -1.25% | [2] -4.25% | [3] 1.2% | [4] 43.6% | [5] 2.75% | [6] -7%

O=C(NN(Cn1c(=S)sc2ccccc21)Cn1c(=S)sc2ccccc21)c1ccccc1O
inactive: [4] 57.6% | [5] 69%
active: [1] 86.7% | [2] 74.2% | [3] 89% | [6] 76.2%

OCCSC1CCCCC1
inactive: [1] 12.1% | [2] 6.35% | [3] -1.55% | [4] 0.1% | [5] -16.1% | [6] 1.5%

C=CCOc1ccc(C2C(C(=O)OC)C(=O)CC(O)(c3ccccc3)C2C(=O)OC)cc1OC (configuration not stated)
inactive: [1] -63.2% | [2] -24.6% | [3] -14.9% | [4] -13.2% | [5] -0.9% | [6] -19.7%

O=C1c2ccccc2C(=O)N1CCOCCOCCOCCN1C(=O)c2ccccc2C1=O
inactive: [1] 9.4% | [2] -5.95% | [3] -0.75% | [4] -12.3% | [5] -2.75% | [6] -36%

CCN(CC)CCN=C1Nc2ccccc2N(O)N1
inactive: [1] 0.55% | [2] -1.5% | [3] 11.6% | [4] -23.3% | [5] 12.6% | [6] -2.95%

O=C(O)CNCCO
inactive: [1] -0.35% | [2] 7.75% | [3] 6.65% | [4] 0% | [5] 22.2% | [6] -0.25%

CCOC(=O)C1=C2c3ccc4cc(OC)ccc4c3CCC2(C)C(=O)C1 (configuration not stated)
inactive: [1] -19.1% | [2] 15.5% | [3] -2.55% | [4] -21.1% | [5] -11.2% | [6] -21.1%

CCSC(C(O)C(O)C(O)C(O)CO)n1cc(C)c(=O)[nH]c1=O (configuration not stated)
inactive: [1] 3% | [2] 5.45% | [3] -2.85% | [4] -3.7% | [5] 4.2% | [6] -0.25%

CCOC(=O)[C@H]1CS[C@]2(c3ccco3)CC(=O)N12
inactive: [1] 14.4% | [2] 8.1% | [3] -12.6% | [4] -36.2% | [5] 1.6% | [6] 44.1%

CNC(CCc1ccccc1)C(=O)O (configuration not stated)
inactive: [1] 1.9% | [2] -1.25% | [3] 8.4% | [4] -7.3% | [5] 4.4% | [6] 2.7%

COC1=C(C(C2=C(OC)CC(C)(C)CC2=O)c2ccc3c(c2)OCO3)C(=O)CC(C)(C)C1
inactive: [1] 31.6% | [2] 7.7% | [3] -9.05% | [4] 0.3% | [5] -0.65% | [6] 11.9%

CCCCOC(=O)c1cccc(C(=O)OCCCC)n1
inactive: [1] -20.9% | [2] -18.9% | [3] -14.1% | [4] -5.6% | [5] -11.5% | [6] -22.8%

O=[N+]([O-])c1ccccc1SCl
inactive: [1] 11.7% | [2] 5.5% | [3] 5.05% | [4] -21.9% | [5] 2% | [6] 6.7%

CN1N(c2ccccc2)C(=O)C2=NC=C(C(=O)c3ccccc3)C(=N)C21C (configuration not stated)
inactive: [1] 6.2% | [2] -1.6% | [3] 22.1% | [4] 19.9% | [5] 7.7% | [6] 16.8%

CC(C)(C)CC(C)(C)NC(=O)CCl
inactive: [1] -6.05% | [2] 2.15% | [3] 2.6% | [4] -4.85% | [5] 10.3% | [6] -5.45%

Nc1ncnc(N)c1NC(=O)c1cccc(C(=O)c2ccccc2)c1
inactive: [1] 2.85% | [2] 16.1% | [3] -10.7% | [4] -3.5% | [5] 0.85% | [6] 0.85%

CC(C)(C)CC(C)(O)COC(=S)S (configuration not stated)
inactive: [1] -10.5% | [2] -18% | [3] 1.65% | [4] -11.2% | [5] -7.45% | [6] 0.55%

N#CC1CC12c1ccccc1C(=O)c1ccccc12 (configuration not stated)
inactive: [1] -1.9% | [2] 0.25% | [3] 0.8% | [4] -16.1% | [5] -21.4% | [6] -4.75%

Cc1ccc(SC(=O)N2C(=S)NC(=NC3CCCCC3)C23CCCCC3)cc1
inactive: [1] -14% | [2] -9.05% | [3] -4.05% | [4] -41.3% | [5] -32.5% | [6] -24.5%

O=C1/C(=C/c2cccc3ccccc23)CCc2ccc([N+](=O)[O-])cc21
inactive: [1] -34.5% | [2] -23.6% | [3] -49.9% | [4] -23.9% | [5] 20.1% | [6] -15.6%

NC1=NC(c2ccc(Cl)cc2)N(c2ccc(S(N)(=O)=O)cc2)C(N)=N1 (configuration not stated)
inactive: [1] 9.05% | [2] -4.35% | [3] -24.5% | [4] -21.9% | [5] -11.3% | [6] 21.6%

COc1cccc(N2C(=O)/C(=C/c3ccc(N(CCC#N)CCC#N)cc3)N=C2c2cc([N+](=O)[O-])ccc2Cl)c1
inactive: [1] 7.9% | [2] 27.9% | [3] 40.8% | [4] 32% | [5] 32.1% | [6] 28.9%

CCCCCCCCCCCCSC1=C(OC)C(=O)C(OC)=C(OC)C1=O
inactive: [1] 33.5% | [2] 13.8% | [3] 26.6% | [4] -5.2% | [5] -1.35% | [6] 16.5%

CC(=O)OCC1OC(n2nnc3c(=O)n(C)c(=O)[nH]c32)C(OC(C)=O)C(OC(C)=O)C1OC(C)=O (configuration not stated)
inactive: [1] 9.45% | [2] 16.1% | [3] 13.8% | [4] 4% | [5] 8.9% | [6] 29.4%

Clc1ccc(-c2cc(-c3ccc(Cl)cc3)n(-c3ccccc3)n2)cc1
inactive: [1] -17.5% | [2] -33.9% | [3] -24.2% | [4] 4% | [5] 6.55% | [6] -9.2%

COC(=O)Nc1cccc(-c2nc3ccc(NC(=O)OC)cc3c(=O)n2-c2ccccc2)c1
inactive: [1] -26.3% | [2] -16.9% | [3] -22.6% | [4] 8.55% | [5] -15.8% | [6] 5%

COc1ccc(C(Cc2ccccc2Cl)N(CCO)CCO)cc1 (configuration not stated)
inactive: [1] -7% | [2] -5.3% | [3] -9.1% | [4] -19.2% | [5] 5.5% | [6] -5.2%

CCCCCCCCCCCCCCCCS(=O)(=O)N/N=C/c1ccccc1O
inactive: [1] 25.9% | [2] 26.2% | [3] 30.2% | [4] 18.2% | [5] 6.2% | [6] 20.2%

C#CCN(CCO)Cc1ccccc1
inactive: [1] -3.4% | [2] -18.6% | [3] -3.75% | [4] 9.25% | [5] -4% | [6] 2.7%

O=S1(=O)CCCCC1C(O)(c1ccccc1)c1ccccc1 (configuration not stated)
active: [1] 96% | [2] 94.2% | [3] 91.2% | [4] 95.5% | [5] 95.8% | [6] 96%

N/N=C1/C=Cc2cccc3cccc1c23
inactive: [1] 19.3% | [2] -37.2% | [3] 15.3% | [4] 30.2% | [5] 16.2% | [6] 38.4%

O=C(O)Cn1c(=O)ccc2ccccc21
inactive: [1] 4.4% | [2] -3.25% | [3] -8.55% | [4] -37.7% | [5] -7.7% | [6] 4.9%

COC1CC(NC(C)=O)C(OC(C)=O)C(C)O1 (configuration not stated)
inactive: [1] -1.5% | [2] -9.6% | [3] -5.65% | [4] -29.2% | [5] -7.55% | [6] -1.4%

CC(=O)O[C@]12CCCCC1C1(O)C(O)CCCC[C@H]12 (some centres not stated)
inactive: [1] -41.8% | [2] -62.2% | [3] -65.5% | [4] -4.95% | [5] -20.6% | [6] -31.8%
